Assay [1] relates to Plasmodium falciparum Sir2 (PF13_0152, Sir2A). The experiment in a line: pfSir2 binders on small-molecule microarrays, primary screen, biochemical, small-molecule microarray, 635 nm fluorescence (AID 1098).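 Further: score merges spot fluorescence intensity with its signal-to-noise ratio.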 As to conditions: small-molecule microarray binding, fluorescence 635 nm; higher = more signal.
The nature of assay [2]: small-molecule microarray binders of probe aDKK1, primary screen, biochemical, biotinylated probe, 635/667 nm fluorescence (AID 1099).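 Further: score merges 667nm spot fluorescence with signal to noise across triplicate slides.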 To be noted: higher = more signal.
Assay [3] in a line: small-molecule microarray binders of probe aCHRDL2, primary screen, biochemical, biotinylated probe, 635/667 nm fluorescence (AID 1100). To be noted: higher = more signal.
The nature of assay [4]: splicing luciferase reporter signal modulators, primary screen, spliceosome inhibition project, cell-based, HEK293, splice +/- reporter (AID 1101).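 Further: HEK293 cells carrying a splicing-competent luciferase reporter gene; test concentration not given here.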 To be noted: luminescence, 24 h, higher = more signal, called active from +8 up or from −8 down.
Assay [5] deals with Fibroblast growth factor 10 (Homo sapiens) (UniProt O15520). The experiment in a line: FGF10 binders on small-molecule microarrays, primary screen, biochemical, small-molecule microarray, 635 nm fluorescence (AID 1102). To be noted: FGF10 binding, fluorescence 635 nm, higher = more signal.
Assay [6] relates to glycogen synthase kinase-3 (GSK3A per assay name; protocol says GSK3B). The experiment in a line: GSK3 binders on small-molecule microarrays, primary screen, biochemical, small-molecule microarray, 635 nm fluorescence, GSK3A (AID 1103). Further: the record names both GSK3A and GSK3B. As to conditions: small-molecule microarray binding, fluorescence 635 nm; higher = more signal.
Assay [7] has as its target Epidermal growth factor receptor (Homo sapiens) (UniProt P00533). The experiment in a line: EGFR binders on small-molecule microarrays, primary screen, biochemical, small-molecule microarray, 635 nm fluorescence (AID 1104).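 Further: score merges 667 nm emission intensity with spot signal to noise over triplicate slides.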 To be noted: EGFR binding, higher = more signal.
Assay [8] has as its target Follistatin-related protein 3 (Homo sapiens) (UniProt O95633). Kind of assay: FSTL3 binders on small-molecule microarrays, primary screen, biochemical, small-molecule microarray, 635 nm fluorescence (AID 1105).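 Further: score merges emission near 667 nm and signal to noise per printed spot across three slides.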 To be noted: FSTL3 binding, higher = more signal.
The target of assay [9] is Dickkopf-related protein 1 (Homo sapiens) (UniProt O94907). The experiment in a line: DKK1 binders on small-molecule microarrays, primary screen, biochemical, small-molecule microarray, 635 nm fluorescence scan (AID 1106).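 Further: score merges emission near 667 nm with signal to noise over three replicate slides.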 As to conditions: DKK1 binding, higher = more signal.
Assay [10] deals with Inhibin beta A chain (activin A). The experiment in a line: INHBA (activin A) binders on microarrays, primary screen, biochemical, small-molecule microarray, 635 nm fluorescence scan (AID 1107).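 Further: mouse activin A protein probed at 4.33 µg/mL on printed slides; score merges bound-protein fluorescence near 667 nm with spot signal-to-noise.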 As to conditions: small-molecule microarray binding, higher = more signal.
Assay [11] concerns Human papillomavirus type 1a protein E7 (residues 44-93). The experiment in a line: HPV1a E7 fragment binders on microarrays, primary screen, biochemical, small-molecule microarray, residues 44-93, 635 nm fluorescence (AID 1108).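 Further: E7 fragment applied at 1 µg/mL in TBST for 1 h at 4 C; score combines spot fluorescence with its signal to noise ratio.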 As to conditions: small-molecule microarray binding, fluorescence 635 nm; higher = more signal.
Assay [12] is described as follows: modulators of HCV replicon luciferase signal, primary screen, HCV replication inhibitor project, Huh7 cells, luciferase reporter (AID 1109).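 Further: huh7 hepatoma cells harbouring a luciferase neomycin HCV replicon reporter; luciferase luminescence as measure of HCV replicon replication; test concentration not given here.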 To be noted: 48 h, higher = more signal.
Assay [13] deals with Left-right determination factor 2 (Homo sapiens) (UniProt O00292). Kind of assay: LEFTY2 binders on small-molecule microarrays, primary screen, biochemical, small-molecule microarray, 635 nm fluorescence scan (AID 1110). To be noted: LEFTY2 binding, higher = more signal.
Assay [14] deals with Calmodulin-1 (Homo sapiens) (UniProt P0DP23). Kind of assay: CALM1 binders on microarrays, EGTA buffer, profiling panel, biochemical, small-molecule microarray, Cy5-labelled CALM1 (AID 1111).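 Further: labelled calmodulin applied in Tris saline Tween buffer holding calcium plus EGTA and DTT.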 To be noted: Cy5-CALM1 binding fluorescence, higher = more signal.
Assay [15] shares this target. Kind of assay: calcium-bound CALM1 binders on microarrays, profiling panel, artefact control for SMM control-protein annotation, biochemical, small-molecule microarray, Cy5-labelled CALM1, plus calcium (AID 1112).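 Further: score merges spot fluorescence with signal to noise from triplicate slides.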 To be noted: Cy5-CALM1 binding fluorescence, higher = more signal.
A short description of assay [16]: small-molecule microarray binders of probe aWnt5a, primary screen, biochemical, biotinylated probe, 635/667 nm fluorescence (AID 1113).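 Further: score merges 667 nm fluorescence intensity with signal-to-noise per printed feature.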 To be noted: higher = more signal.
The nature of assay [17]: small-molecule microarray binders of probe aShh, primary screen, biochemical, biotinylated probe, 635/667 nm fluorescence (AID 1114).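 Further: probe is biotin-labelled aShh protein from a stem cell growth factor screen; measures binding of labelled protein to compounds printed on the slide; score merges feature fluorescence at 667 nm with signal-to-noise.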 To be noted: higher = more signal.
Assay [18] can be described thus: small-molecule microarray binders of probe aNog, primary screen, biochemical, biotinylated probe, 635/667 nm fluorescence (AID 1115).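 Further: probe is biotinylated aNog protein used at 0.15 µg/mL for 1 h at 4 C; z-score combines 667 nm fluorescence of each spot with its signal to noise.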 To be noted: higher = more signal.
Assay [19] concerns the target Torsin-1A-interacting protein 1 (Homo sapiens) (UniProt Q5JTV8). Kind of assay: LAP1 binders from COS7 cell lysate, primary screen, small-molecule microarray, 635/667 nm fluorescence (AID 1116). To be noted: COS7-hLAP1 lysate binding, 635 nm fluorescence, higher = more signal.
The target of assay [20] is Alpha-bungarotoxin (Bungarus multicinctus) (UniProt P60615). Kind of assay: alpha-bungarotoxin binders on microarray, profiling panel, artefact control for SMM control protein annotation, biochemical, small-molecule microarray, Alexa647 label, 635/667 nm fluorescence (AID 1117). To be noted: alpha-BTX-A647 binding fluorescence, higher = more signal.

Calls of active or inactive are those of the source.

Torsin-1A-interacting protein 1 (Homo sapiens), sequence (Q5JTV8 whole entry, looked up): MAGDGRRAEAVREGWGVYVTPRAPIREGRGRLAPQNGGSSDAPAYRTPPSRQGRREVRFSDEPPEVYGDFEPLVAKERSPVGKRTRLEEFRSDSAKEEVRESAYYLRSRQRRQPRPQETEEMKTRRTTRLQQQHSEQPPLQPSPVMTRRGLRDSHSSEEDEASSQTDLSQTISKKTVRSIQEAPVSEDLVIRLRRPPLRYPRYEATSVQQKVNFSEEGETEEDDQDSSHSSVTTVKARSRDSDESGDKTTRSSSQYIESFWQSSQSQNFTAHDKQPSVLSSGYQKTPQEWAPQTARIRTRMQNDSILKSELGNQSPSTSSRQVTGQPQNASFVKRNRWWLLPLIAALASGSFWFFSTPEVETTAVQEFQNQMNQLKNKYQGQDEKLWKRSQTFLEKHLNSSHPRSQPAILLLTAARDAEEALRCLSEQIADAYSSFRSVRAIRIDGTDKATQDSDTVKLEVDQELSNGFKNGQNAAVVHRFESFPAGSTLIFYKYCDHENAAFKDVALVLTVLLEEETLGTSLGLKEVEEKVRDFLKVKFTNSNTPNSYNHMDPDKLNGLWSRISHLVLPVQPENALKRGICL
Follistatin-related protein 3 (Homo sapiens), sequence (O95633 whole entry, looked up): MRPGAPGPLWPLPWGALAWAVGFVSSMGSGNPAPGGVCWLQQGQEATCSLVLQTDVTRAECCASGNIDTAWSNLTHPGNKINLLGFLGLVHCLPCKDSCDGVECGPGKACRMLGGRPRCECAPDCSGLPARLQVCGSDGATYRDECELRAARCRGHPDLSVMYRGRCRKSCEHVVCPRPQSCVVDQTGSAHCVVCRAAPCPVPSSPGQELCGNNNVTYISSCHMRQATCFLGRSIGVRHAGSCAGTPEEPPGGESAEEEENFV
Dickkopf-related protein 1 (Homo sapiens), sequence (O94907 whole entry, looked up): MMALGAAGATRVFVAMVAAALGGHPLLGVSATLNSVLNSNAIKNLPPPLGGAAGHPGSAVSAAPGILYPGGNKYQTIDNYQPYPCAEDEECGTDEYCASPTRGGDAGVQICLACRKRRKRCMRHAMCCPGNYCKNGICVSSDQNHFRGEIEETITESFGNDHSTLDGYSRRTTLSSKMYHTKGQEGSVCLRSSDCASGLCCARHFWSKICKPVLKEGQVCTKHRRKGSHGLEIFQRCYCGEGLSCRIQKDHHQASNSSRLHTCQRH
Alpha-bungarotoxin (Bungarus multicinctus), sequence (P60615 whole entry, looked up): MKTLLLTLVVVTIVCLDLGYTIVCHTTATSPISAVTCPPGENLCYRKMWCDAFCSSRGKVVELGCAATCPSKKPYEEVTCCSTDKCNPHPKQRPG
Epidermal growth factor receptor (Homo sapiens), sequence (P00533 whole entry, looked up): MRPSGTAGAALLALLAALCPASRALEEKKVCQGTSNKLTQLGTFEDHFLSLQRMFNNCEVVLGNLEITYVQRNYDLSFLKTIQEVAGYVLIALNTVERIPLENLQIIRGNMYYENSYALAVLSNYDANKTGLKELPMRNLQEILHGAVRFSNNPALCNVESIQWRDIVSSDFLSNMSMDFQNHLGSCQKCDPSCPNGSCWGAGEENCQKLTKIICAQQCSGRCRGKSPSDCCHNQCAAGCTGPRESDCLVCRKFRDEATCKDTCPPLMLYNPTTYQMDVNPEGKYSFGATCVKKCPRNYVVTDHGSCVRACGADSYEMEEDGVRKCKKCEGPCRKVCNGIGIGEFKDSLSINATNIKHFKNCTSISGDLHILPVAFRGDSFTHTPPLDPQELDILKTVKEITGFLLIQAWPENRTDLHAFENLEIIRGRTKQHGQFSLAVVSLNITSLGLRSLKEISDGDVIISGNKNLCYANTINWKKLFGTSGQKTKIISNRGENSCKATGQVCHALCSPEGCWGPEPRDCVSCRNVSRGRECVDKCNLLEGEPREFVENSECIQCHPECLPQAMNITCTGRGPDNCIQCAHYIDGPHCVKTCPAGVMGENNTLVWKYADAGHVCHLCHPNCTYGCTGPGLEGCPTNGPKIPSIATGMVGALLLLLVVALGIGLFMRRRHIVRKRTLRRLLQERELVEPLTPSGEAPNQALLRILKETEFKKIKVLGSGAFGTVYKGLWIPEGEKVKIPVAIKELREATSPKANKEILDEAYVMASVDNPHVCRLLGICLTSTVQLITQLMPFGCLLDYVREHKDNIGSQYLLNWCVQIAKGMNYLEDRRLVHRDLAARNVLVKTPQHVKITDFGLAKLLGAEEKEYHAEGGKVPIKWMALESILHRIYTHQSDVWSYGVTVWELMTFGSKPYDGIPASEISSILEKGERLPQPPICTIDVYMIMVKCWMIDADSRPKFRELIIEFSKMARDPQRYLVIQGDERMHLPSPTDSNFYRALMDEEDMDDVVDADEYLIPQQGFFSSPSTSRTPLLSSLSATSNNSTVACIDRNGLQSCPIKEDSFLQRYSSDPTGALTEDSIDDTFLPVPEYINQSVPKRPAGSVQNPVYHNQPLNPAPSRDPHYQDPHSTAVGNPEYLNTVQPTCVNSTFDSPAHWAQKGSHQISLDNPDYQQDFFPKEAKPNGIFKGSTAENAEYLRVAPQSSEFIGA
Left-right determination factor 2 (Homo sapiens), sequence (O00292 whole entry, looked up): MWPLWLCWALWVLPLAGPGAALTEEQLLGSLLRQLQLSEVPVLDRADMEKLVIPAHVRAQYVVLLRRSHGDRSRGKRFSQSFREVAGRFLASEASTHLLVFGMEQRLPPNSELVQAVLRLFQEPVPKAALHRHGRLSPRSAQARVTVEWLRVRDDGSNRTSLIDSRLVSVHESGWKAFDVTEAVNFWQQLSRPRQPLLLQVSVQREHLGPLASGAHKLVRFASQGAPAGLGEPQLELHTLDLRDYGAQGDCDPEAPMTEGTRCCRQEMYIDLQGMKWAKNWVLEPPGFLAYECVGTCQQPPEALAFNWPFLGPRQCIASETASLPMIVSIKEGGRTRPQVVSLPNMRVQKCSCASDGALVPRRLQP
Fibroblast growth factor 10 (Homo sapiens), sequence (O15520 whole entry, looked up): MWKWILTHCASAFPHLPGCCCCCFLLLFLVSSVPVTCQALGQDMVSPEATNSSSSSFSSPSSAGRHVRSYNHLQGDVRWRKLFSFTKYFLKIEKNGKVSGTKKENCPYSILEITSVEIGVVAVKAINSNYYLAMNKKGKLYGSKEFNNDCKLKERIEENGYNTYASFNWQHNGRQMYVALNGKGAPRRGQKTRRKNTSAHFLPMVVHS

For the compound `COc1ccc(CCNC(=O)[C@@H]2c3ccccc3C(=O)N(Cc3ccc(OC(F)(F)F)cc3)[C@H]2c2ccc(CO)cc2)cc1`, the composite z-score is 1.7 in assay [1]; 0.0658 in assay [2]; 0.396 in assay [3]; 0.719 in [5]; 0.965 in assay [6]; -0.227 in assay [7]. Further, the composite z-score in assay [8] is 0.251; in [9] it was -0.204; in assay [10], 0.258; in assay [11], 1.38; in [13] it was -0.264; in assay [14], 0.107. In addition, the composite z-score was -0.12 in assay [15]; -0.146 in assay [16]; -0.147 in assay [17]; 0.28 in [18]; 1 in assay [19]; -0.0177 in [20]. Further, the z-score in [4] was 0.0514 (inactive); in assay [12], -1.81.

On to `COc1ccc(C(O)C2C=CC3C(=O)N(C)C(=O)C3N2Nc2ccccc2)cc1OCc1ccccc1` (stereo not given), for which the composite z-score in assay [1] was 1.1; in [2], 0.679; in assay [3], 0.85; in [5], 0.868; in assay [6], 0.841; in assay [7], 0.165. The composite z-score is 0.814 in assay [8]; -0.0523 in [9]; 0.152 in assay [10]; 1.43 in assay [11]; 0.195 in [13]; 1.52 in assay [14]. In addition, the composite z-score is 0.519 in [15]; -0.0529 in [16]; -0.221 in assay [17]; 0.289 in assay [18]; 1.25 in assay [19]; 1.79 in assay [20]. Also, the z-score was 0.89 (inactive) in assay [4] and -0.685 in assay [12].

As to `O=C1OCCC=C[C@H]2OC34C=CCN(Cc5ccccc5)C(=O)[C@H]3N(CCCO)C(=O)[C@@H]4C12` (stereo not given in full), the composite z-score in [1] is 0.53; in [2], -0.33; in [3] it was -0.182; in assay [5], -0.745; in assay [6], -1.44; in assay [7], -0.873. Moreover, the composite z-score in assay [8] is -0.512; in assay [9], -0.179; in assay [10], 0.399; in assay [11], -0.786; in [13], -0.424; in [14], -0.438. Further, the composite z-score in [15] was 0.0072; in assay [16], -0.164; in [17] it was -0.206; in assay [18] it was -0.0602; in assay [19], 0.0647; in [20] it was -0.473. The results for the z-score in [4] and in assay [12] were -1.74 (inactive) and -0.0946, respectively.

On to `C=CC[C@@]1(C(=O)N2CCOCC2)N=C(c2ccc(OCCCO)cc2)O[C@@H]1c1ccccc1N=[N+]=[N-]`, for which the composite z-score in [1] amounted to 0.904; in assay [2] it was 1.01; in assay [3], 1.08; in assay [5] it was 1.31; in assay [6], 0.951; in assay [7] it was 0.279. In addition, the composite z-score was 0.606 in assay [8]; 0.174 in assay [9]; 1.16 in [10]; 1.45 in assay [11]; 0.37 in assay [13]; 1.83 in assay [14]. Moreover, the composite z-score in [15] is 0.904; in [16] it was 0.171; in assay [17], -0.043; in assay [18], 1.82; in [19] it was 1.47; in [20] it was 1.8. Besides, the values for the z-score in [4] and in assay [12] were -2.33 (inactive) and -1.82, respectively.

With `CCC(CC)C(O)C1C=CC2C(=O)N(c3ccccc3)C(=O)C2N1Nc1ccc(C#N)cc1` (stereo not given), the composite z-score in [1] came to 0.82; in assay [2] it was 1.29; in [3] it was 0.705; in assay [5] it was 0.783; in assay [6] it was 1.27; in assay [7], 0.231. The composite z-score in assay [8] is 0.78; in assay [9], -0.197; in assay [10] it was 0.794; in assay [11] it was 1.46; in assay [13] it was 0.0717; in assay [14] it was 1.67. In addition, the composite z-score was found to be 0.55 in assay [15]; 0.275 in assay [16]; 0.57 in [17]; 1.78 in [18]; 0.602 in assay [19]; 1.08 in assay [20]. The z-score in [4] was 1.22 (inactive); in assay [12], 0.106.

Consider `O=C1O[C@H](c2ccccc2)[C@H](c2ccccc2)N2[C@H]1[C@@H](C(=O)NC[C@H](O)c1ccccc1)[C@]1(C(=O)Nc3ccc(C#CCCO)cc31)[C@H]2c1ccc(O)cc1`, for which the composite z-score in assay [1] is -0.229; in assay [2] it was -0.145; in assay [3] it was 0.0258; in [5], -0.716; in [6], -1.28; in [7] it was -0.286. Also, the composite z-score is -1.17 in assay [8]; -0.523 in assay [9]; 0.644 in assay [10]; -0.453 in assay [11]; -0.47 in assay [13]; -0.6 in assay [14]. Further, the composite z-score in assay [15] is -0.158; in assay [16] it was -0.202; in assay [17], 0.0469; in assay [18], -0.0725; in assay [19] it was 0.0234; in assay [20] it was -1.61. Besides, the figures for the z-score in [4] and in assay [12] were -0.551 (inactive) and -1.07, respectively.

The values above are taken from PubChem BioAssay.
